# Several values for one entry are separate records, joined by “and”; a condition that tells them apart may be missing. Equal values may be shown once. Activity calls are given as the source filed them. How the source made its calls: active means hit-call score of the fitted dose curve at least 0.9, where 1 is the maximum; inconclusive means response in the unintended direction; inactive means score below 0.9.
# Target: Estrogen receptor (Homo sapiens) (UniProt P03372)
# Assay: OT_ER_ERaERa_1440: Odyssey Thera (OT) 24-hour HEK293T Protein-Complementation Assay for Estrogen Receptor-alpha/-alpha Homodimer (AID 2283349);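 further: hits raise fluorescence above DMSO for agonists and antagonists alike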
# Protocol: OT_ER_ERaERa_1440 is a cell-based assay that uses HEK293T, a human kidney cell line, with measurements taken at 24 hours after chemical dosing in a 384-well plate.OT_ER_ERaERa_1440 is one of one assay component(s) measured or calculated from the OT_ER_ERaERa_1440 assay. It is designed to make measurements of protein fragment complementation, a form of binding reporter, as detected with fluorescence intensity signals by Protein-fragment Complementation technology.Data from the assay component OT_ER_ERaERa_1440 was analyzed into 1 assay endpoint. This assay endpoint, OT_ER_ERaERa_1440, was analyzed in the positive analysis fitting direction relative to DMSO as the negative control and baseline of activity. Using a type of binding reporter, measures of receptor for gain-of-signal activity can be used to understand the binding at the pathway-level as they relate to the gene ESR1. Furthermore, this assay endpoint can be referred to as a primary readout, because the performed assay has only produced 1 assay endpoint. To generalize the intended target to other relatable targets, this assay endpoint is annotated to the nuclear receptor intended target family, where the subfamily is steroidal.
# Protein-fragment complementation assay, or PCA, is a method for the identification and quantification of protein-protein interactions. In the PCA, the proteins of interest ("bait" and "prey") are each covalently linked to fragments of a third protein (e.g. DHFR, which acts as a "reporter"). Interaction between the bait and the prey proteins brings the fragments of the reporter protein in close proximity to allow them to form a functional reporter protein whose activity can be measured. The OT ER alpha / ER alpha assay is a homodimer PCA of the ligand binding domain (amino acids 310-547) of human ER alpha stably expressed in HEK293T cells. […] Fluorescent signal in the basal state of the assay is very low and is primarily punctuate and cytoplasmic. Modulation of this assay is quantified as an increase in mean fluorescence intensity in the nucleus (for agonists) or in the nucleus and cytoplasm (antagonists) relative to vehicle controls, and can be quantified on a high content imaging device or a laser scanning cytometer. The latter instrument is favored for this assay because of the rapid mode of data acquisition, the ability to acquire data from the entire cell population in a well (as opposed to a fraction of the well on the high content devices) and the larger dynamic range typically achieved with this instrument. To assess sensitivity of the ER alpha/ER alpha LBD assay to ligand, cells were treated with the ER agonist 17 beta-estradiol (E2) in 10-point concentration- response format for 24 hours and monitored response on a laser scanning plate cytometer (Acumen eX3; TTP Lab Tech).
# Chain of Estrogen receptor (Homo sapiens) (P03372 whole entry, looked up): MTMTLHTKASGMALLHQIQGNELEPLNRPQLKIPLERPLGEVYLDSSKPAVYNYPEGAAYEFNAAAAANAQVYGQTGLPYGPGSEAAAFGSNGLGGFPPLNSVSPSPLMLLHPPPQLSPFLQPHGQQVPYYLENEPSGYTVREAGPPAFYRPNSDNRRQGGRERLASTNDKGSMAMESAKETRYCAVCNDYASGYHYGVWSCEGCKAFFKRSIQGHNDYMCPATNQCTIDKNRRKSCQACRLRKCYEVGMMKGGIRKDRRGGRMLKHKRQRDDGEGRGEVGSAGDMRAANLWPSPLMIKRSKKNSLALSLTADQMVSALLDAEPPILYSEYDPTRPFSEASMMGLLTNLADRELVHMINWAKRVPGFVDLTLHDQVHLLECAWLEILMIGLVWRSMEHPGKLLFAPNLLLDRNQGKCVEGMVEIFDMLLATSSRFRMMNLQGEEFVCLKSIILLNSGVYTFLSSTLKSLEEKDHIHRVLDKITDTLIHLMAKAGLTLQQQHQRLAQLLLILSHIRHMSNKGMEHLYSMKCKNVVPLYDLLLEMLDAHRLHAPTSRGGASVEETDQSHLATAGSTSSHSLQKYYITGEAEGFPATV
Compound,outcome,AC50
N#Cc1cc(Br)c(O)c(Br)c1,inactive,
C=CCC1=C(C)[C@@H](OC(=O)[C@@H]2[C@@H](C=C(C)C)C2(C)C)CC1=O,inactive,
Cc1cc(Cl)ccc1OCC(=O)O,inactive,
CC1COC(Cn2cncn2)(c2ccc(Oc3ccc(Cl)cc3)cc2Cl)O1 (stereo not given),inactive,
O=C(O)COc1nc(Cl)c(Cl)cc1Cl,inactive,
N#Cc1nn(-c2c(Cl)cc(C(F)(F)F)cc2Cl)c(N)c1S(=O)C(F)(F)F (stereo not given),inactive,
CC1=C(C(=O)Nc2ccccc2)SCCO1,inactive,
CCCCC(CC)COC(=O)c1ccccc1C(=O)OCC(CC)CCCC (stereo not given),,66 µM (active)
CON(C)C(=O)Nc1ccc(Cl)c(Cl)c1,inactive,
CO/C=C(/C(=O)OC)c1ccccc1Oc1cc(Oc2ccccc2C#N)ncn1,inactive,
O=C(Nc1ccccc1)Nc1ccnc(Cl)c1,inactive,
COP(N)(=O)SC (stereo not given),inactive,
CN(C)C(=S)SSC(=S)N(C)C,inactive,
CC(C)(C)c1ccc(CSc2cnn(C(C)(C)C)c(=O)c2Cl)cc1,inactive,
C=CCC1=C(C)C(OC(=O)C2C(C=C(C)C)C2(C)C)CC1=O (stereo not given),inactive,
CNC(=S)S,inactive,
CCCCNC(=O)n1c(NC(=O)OC)nc2ccccc21,inactive,
CCCN(CCC)c1c([N+](=O)[O-])cc(S(N)(=O)=O)cc1[N+](=O)[O-],inactive,
COc1ccc(C(c2ccc(OC)cc2)C(Cl)(Cl)Cl)cc1,,13.8 µM (active) and 21.6 µM (active) and 14.4 µM (active)
COC(=O)C=C(C)OP(=O)(OC)OC,inactive,

Compound,outcome,AC50
COc1cnc(OC)n2nc(NS(=O)(=O)c3c(OCC(F)F)cccc3C(F)(F)F)nc12,inactive,
Fc1ccc(Oc2ccnc3cc(Cl)cc(Cl)c23)cc1,inactive,
Cc1ccc(-c2c(Cl)nc(C#N)n2S(=O)(=O)N(C)C)cc1,inactive,
Cc1c(F)c(F)c(COC(=O)C2C(/C=C(\Cl)C(F)(F)F)C2(C)C)c(F)c1F (stereo not given),inactive,
COC(=O)c1ccccc1C(=O)OC,inactive,
CCON=C(CC)C1=C(O)CC(c2c(C)cc(C)cc2C)CC1=O (stereo not given),inactive,
CC(Oc1ccc(Cl)cc1Cl)C(=O)O (stereo not given),inactive,
CC(C)Oc1cc(-n2nc(C(C)(C)C)oc2=O)c(Cl)cc1Cl,inactive,
CCNc1nc(Cl)nc(NCC)n1,inactive,
CCc1nn(C)c(C(=O)NCc2ccc(C(C)(C)C)cc2)c1Cl,inactive,
CCOP(=S)(OCC)SCn1c(=O)oc2cc(Cl)ccc21,inactive,
COC(=O)N(OC)c1ccccc1COc1ccn(-c2ccc(Cl)cc2)n1,inactive,
CC(C)C1(C)N=C(c2nc3ccccc3cc2C(=O)O)NC1=O (stereo not given),inactive,
CCOC(=O)C(Cl)Cc1cc(-n2nc(C)n(C(F)F)c2=O)c(F)cc1Cl (stereo not given),inactive,
COP(=S)(OC)Oc1nc(Cl)c(Cl)cc1Cl,inactive,
C#CCOS(=O)OC1CCCCC1Oc1ccc(C(C)(C)C)cc1 (stereo not given),inactive,
CCCCOC(=O)c1ccccc1C(=O)OCCCC,,35.4 µM (active) and 46.5 µM (active) and 60 µM (active)
CCOC(=O)CC(SP(=S)(OC)OC)C(=O)OCC (stereo not given),inactive,
Oc1ccccc1-c1ccccc1,inactive,
CCCCNC(=O)OCC#CI,inactive,

# — PubChem BioAssay (EPA / NIEHS)
